Laboratory results published in PubChem BioAssay (EPA / NIEHS).
“And” between values parts separate entries of the source, which are not always exact repeats. Equal entries are not always repeated. The source made the active and inactive calls. How the source made its calls, unless noted: active means hit-call score of the fitted dose curve at least 0.9, where 1 is the maximum; inactive means score below 0.9.

Legend:
[1] = read-out: Macrophage colony-stimulating factor (MCSF), CSF1 (gene 1435); experiment: BSK_LPS_MCSF: BioMAP Diversity Plus: LPS Assay for Macrophage colony-stimulating factor (MCSF) Biomarker Activity (AID 2283083); conditions: primary human HUVEC with PBMC; actives raise or lower the signal
How it was run: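 Bidirectional fit versus DMSO of ELISA-measured M-CSF in co-cultured human umbilical vein endothelial cells and PBMC, sampled 24 h after dosing.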

[2] = read-out: Tissue Factor, F3 (gene 2152); experiment: BSK_LPS_TissueFactor: BioMAP Diversity Plus: LPS Assay for Tissue Factor Biomarker Activity (AID 2283084); conditions: primary human HUVEC with PBMC; actives raise or lower the signal
How it was run: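 Read-out: CD142 ELISA, 24 h. System: LPS-driven human endothelial/PBMC co-culture. Analysis: up- or down-signal fitted against DMSO.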

[3] = read-out: Tumor necrosis factor (Homo sapiens) (UniProt P01375); experiment: BSK_LPS_TNFa: BioMAP Diversity Plus: LPS Assay for Tumour Necrosis Factor alpha (TNFa) Biomarker Activity (AID 2283085); conditions: primary human HUVEC with PBMC; actives raise or lower the signal;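 on AC50: TNFa protein level quantified by ELISA in the co-culture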
How it was run: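 TNFa was quantified by ELISA in LPS-activated co-cultures of human endothelial cells and PBMC, 24 h post-dosing. Both increases and decreases versus DMSO were fitted.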

[4] = read-out: CD38, CD38 (gene 952); experiment: BSK_SAg_CD38: BioMAP Diversity Plus: SAg Assay for CD38 Biomarker Activity (AID 2283087); conditions: primary human HUVEC with PBMC; actives raise or lower the signal
How it was run: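 CD38 quantified by ELISA (fluorescence) in a superantigen-activated endothelial cell–PBMC co-culture at 24 h post-dose. Activity fitted in both directions relative to DMSO; parallel SRB and Alamar Blue cytotoxicity read-outs.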

[5] = read-out: CD40, CD40 (gene 958); experiment: BSK_SAg_CD40: BioMAP Diversity Plus: SAg Assay for CD40 Biomarker Activity (AID 2283088); conditions: primary human HUVEC with PBMC; actives raise or lower the signal
How it was run: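 Endpoint derived by fitting increases or decreases versus DMSO controls. CD40 is detected by fluorescence ELISA in a human vascular co-culture of endothelium and PBMC at 24 h.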

[6] = read-out: Monocyte Chemoattractant Protein-1 (MCP1), CCL2 (gene 6347); experiment: BSK_SAg_MCP1: BioMAP Diversity Plus: SAg Assay for Monocyte Chemoattractant Protein-1 (MCP1) Biomarker Activity (AID 2283090); conditions: primary human HUVEC with PBMC; actives raise or lower the signal
How it was run: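 Values derive from bidirectional fitting of ELISA-measured MCP1 against DMSO controls. Readings were taken 24 h after dosing human vascular endothelial cells co-cultured with peripheral blood mononuclear cells under superantigen stimulation.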

[7] = read-out: E-selectin (Homo sapiens) (UniProt P16581); experiment: BSK_SAg_Eselectin: BioMAP Diversity Plus: SAg Assay for Eselectin Biomarker Activity (AID 2283091); conditions: primary human HUVEC with PBMC; actives raise or lower the signal
How it was run: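 Endpoint values derive from bidirectional fitting relative to DMSO, using ELISA-measured E-selectin in a human vascular co-culture (umbilical vein endothelium plus PBMC) sampled 24 h after dosing.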

[8] = read-out: Monokine induced gamma interferon (MIG), CXCL9 (gene 4283); experiment: BSK_SAg_MIG: BioMAP Diversity Plus: SAg Assay for Monokine induced gamma interferon (MIG) Biomarker Activity (AID 2283092); conditions: primary human HUVEC with PBMC; actives raise or lower the signal
How it was run: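 Values reflect bidirectional fitting of ELISA-measured MIG against DMSO vehicle, taken 24 h after dosing of a co-culture of human umbilical vein endothelial cells and peripheral blood mononuclear cells.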

[9] = BSK_SAg_PBMCCytotoxicity: PBMC Cytotoxicity Assessment in the BioMAP Diversity Plus: SAg Assay (AID 2283093); conditions: primary human HUVEC with PBMC;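 further: PBMC viability measured as Alamar Blue reduction fluorescence at 546/580 nm; fitted both ways against DMSO so a hit may be loss or gain of signal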;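 on AC50: PBMC superantigen activated with SEB plus TSST-1 one hour after compound addition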
How it was run: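 Alamar Blue reduction (6 h, 546/580 nm) reports PBMC cytotoxicity after 90 h superantigen activation (SEB, TSST-1; 20 ng/mL final each) with 1 h compound pre-treatment. Gain or loss of signal fitted versus DMSO.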

[10] = read-out: Interleukin-8 (IL8), CXCL8 (gene 3576); experiment: BSK_SAg_IL8: BioMAP Diversity Plus: SAg Assay for Interleukin-8 (IL8) Biomarker Activity (AID 2283094); conditions: primary human HUVEC with PBMC; actives raise or lower the signal
How it was run: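 ELISA readout of IL-8 from a superantigen-activated endothelial/PBMC primary human co-culture, taken 24 h post-dosing and fitted in both directions against DMSO; parallel SRB total-protein staining flags overt cytotoxicity.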

[11] = BSK_SAg_Proliferation: Cell Proliferation Assessment in the BioMAP Diversity Plus: SAg Assay (AID 2283095); conditions: primary human HUVEC with PBMC;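 further: relative cell number as total protein by SRB absorbance in sub-confluent culture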
How it was run: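 Relative cell number in the endothelial cell/PBMC co-culture was quantified at 96 h by SRB staining (0.1% SRB, 10% TCA fixation, read at 560 nm). Curves were fitted in both directions relative to DMSO baseline.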

[12] = BSK_SAg_SRB: Viability Assessment in the BioMAP Diversity Plus: SAg Assay (AID 2283096); conditions: primary human HUVEC with PBMC;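 further: cells read one day after compound addition; hits may be either gain or loss of signal compared with DMSO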
How it was run: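 This overt-cytotoxicity endpoint quantifies protein in human endothelial/PBMC co-cultures at 24 h using SRB absorbance (560 nm) after trichloroacetic acid fixation. Values reflect signal change from the DMSO negative control, fitted bidirectionally.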

[13] = target: human CYP2D6, CYP2D6 (gene 1565) (UniProt P10635); experiment: NVS_ADME_hCYP2D6: NovaScreen (NVS) CYP450-related Enzyme Activity (ADME) Assay for human CYP2D6 (AID 2283107; active means hit-call score of the fitted dose curve at least 0.9, where 1 is the maximum)
human CYP2D6, CYP2D6 (gene 1565), sequence (P10635 whole entry, looked up): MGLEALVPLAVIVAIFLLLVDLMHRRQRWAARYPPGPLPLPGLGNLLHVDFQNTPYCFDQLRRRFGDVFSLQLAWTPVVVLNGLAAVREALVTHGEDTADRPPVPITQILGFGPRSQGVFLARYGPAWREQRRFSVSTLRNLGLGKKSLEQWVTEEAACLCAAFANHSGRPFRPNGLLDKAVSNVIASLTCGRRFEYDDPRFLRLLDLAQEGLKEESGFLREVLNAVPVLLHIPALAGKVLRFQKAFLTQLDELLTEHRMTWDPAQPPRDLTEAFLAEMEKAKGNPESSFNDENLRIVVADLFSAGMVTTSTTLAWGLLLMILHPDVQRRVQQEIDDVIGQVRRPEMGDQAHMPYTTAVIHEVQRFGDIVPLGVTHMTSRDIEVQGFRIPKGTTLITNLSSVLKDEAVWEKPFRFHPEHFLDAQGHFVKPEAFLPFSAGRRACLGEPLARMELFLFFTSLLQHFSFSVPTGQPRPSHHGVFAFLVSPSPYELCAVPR
How it was run: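 Biochemical fluorescence assay, insect-cell-derived enzyme. Read at 1 h; inhibition taken from loss of signal against acetonitrile. Screened at 10 uM in duplicate, with concentration series for actives.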

Measured: AC50

Tumor necrosis factor (Homo sapiens), sequence (P01375 whole entry, looked up): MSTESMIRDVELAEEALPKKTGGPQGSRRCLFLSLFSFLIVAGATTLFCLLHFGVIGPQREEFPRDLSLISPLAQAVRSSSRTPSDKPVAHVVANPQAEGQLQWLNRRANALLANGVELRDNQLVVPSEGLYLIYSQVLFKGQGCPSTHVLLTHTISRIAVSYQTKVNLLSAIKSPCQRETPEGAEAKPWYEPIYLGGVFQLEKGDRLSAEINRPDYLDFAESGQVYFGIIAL
E-selectin (Homo sapiens), sequence (P16581 whole entry, looked up): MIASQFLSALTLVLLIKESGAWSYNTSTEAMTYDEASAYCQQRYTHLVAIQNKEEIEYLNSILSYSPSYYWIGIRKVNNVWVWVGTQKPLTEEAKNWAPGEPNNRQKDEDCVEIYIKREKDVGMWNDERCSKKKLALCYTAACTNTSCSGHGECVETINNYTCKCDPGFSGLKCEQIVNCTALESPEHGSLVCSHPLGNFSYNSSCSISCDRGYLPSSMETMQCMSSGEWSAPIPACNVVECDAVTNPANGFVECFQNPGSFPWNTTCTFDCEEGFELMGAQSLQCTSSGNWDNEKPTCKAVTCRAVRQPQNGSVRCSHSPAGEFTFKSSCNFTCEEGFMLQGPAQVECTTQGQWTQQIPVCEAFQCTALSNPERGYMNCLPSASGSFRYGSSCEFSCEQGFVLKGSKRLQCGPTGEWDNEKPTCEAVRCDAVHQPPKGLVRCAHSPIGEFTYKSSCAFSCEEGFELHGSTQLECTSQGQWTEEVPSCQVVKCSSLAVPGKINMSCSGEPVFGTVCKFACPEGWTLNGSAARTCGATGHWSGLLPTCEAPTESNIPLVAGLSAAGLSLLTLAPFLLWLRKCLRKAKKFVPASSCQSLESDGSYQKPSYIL

CN(C)c1ccc(C(=C2C=CC(=[N+](C)C)C=C2)c2ccccc2)cc1
active: [1] 0.0379 µM | [2] 0.025 µM | [3] 0.0138 µM | [4] 0.0535 µM | [5] 0.00857 µM | [6] 0.026 µM | [7] 0.0082 µM | [8] 0.132 µM | [9] 481 nM | [10] 2.78 µM | [11] 15.3 nM | [12] 0.0747 µM

CCCCCCCCCCCCCCCCCC[N+](C)(C)Cc1ccccc1
active: [1] 2.73 µM | [2] 2.69 µM | [3] 3.58 µM | [4] 2.73 µM | [5] 2.74 µM | [6] 3.01 µM | [7] 4.86 µM | [8] 3.19 µM | [9] 919 nM | [10] 10 µM | [11] 312 nM | [12] 2.67 µM | [13] 0.425 µM

CS(=O)(=O)c1ccc([C@@H](CC2CCCC2)C(=O)Nc2cnccn2)cc1Cl
not listed: [9] | [11] | [13]
inactive: all other assays above

COc1cccc(O)c1
not listed: [11] | [13]
inactive: all other assays above

COc1cc(OC)nc(NC(=O)NS(=O)(=O)Nc2ccccc2C(=O)N(C)C)n1
not listed: [11] | [13]
inactive: all other assays above

CC(C)(C)c1ccc(O)c(O)c1
active: [1] 29.2 µM | [2] 20 µM | [3] 32.8 µM | [4] 28.5 µM | [5] 27.3 µM | [6] 30.6 µM | [7] 19.2 µM | [8] 34.8 µM | [9] 3060 nM | [10] 20 µM | [11] 2680 nM | [12] 29.1 µM

NC(=NCCCCCCN=C(N)/N=C(\N)Nc1ccc(Cl)cc1)/N=C(\N)Nc1ccc(Cl)cc1
active: [1] 4.92 µM | [2] 4.98 µM | [3] 20.5 µM | [4] 8.71 µM | [5] 5.1 µM | [7] 5.02 µM | [8] 7.58 µM | [9] 7060 nM | [10] 0.896 µM | [11] 2720 nM | [12] 4.89 µM

O=C(CCCN1CCC(O)(c2ccc(Cl)cc2)CC1)c1ccc(F)cc1
active: [2] 20 µM | [12] 19 µM
not listed: [11] | [13]
inactive: all other assays above

Oc1c(Cl)cc(Cl)cc1Sc1cc(Cl)cc(Cl)c1O
active: [1] 26.3 µM | [2] 34 µM and 33.6 µM | [3] 29.9 µM and 30 µM | [4] 9.47 µM and 9.95 µM | [5] 13.8 µM and 9.99 µM | [6] 8.87 µM and 5.21 µM | [7] 8.08 µM and 7.11 µM | [8] 12.4 µM and 12 µM | [9] 29.1 µM and 30 µM | [10] 4.54 µM and 5.28 µM | [11] 5.29 µM and 5.92 µM | [12] 23.8 µM and 17.2 µM

Oc1cc2ccccc2cc1O
not listed: [11] | [13]
inactive: all other assays above

CC[N+](CC)(CC)Cc1ccccc1
not listed: [11] | [13]
inactive: all other assays above

CC(=O)Nc1ccc(O)cc1
not listed: [7] | [11] | [13]
inactive: all other assays above

COCN(COC)c1nc(N(COC)COC)nc(N(COC)COC)n1
not listed: [11] | [13]
inactive: all other assays above

O=C1NS(=O)(=O)c2ccccc21
not listed: [11] | [13]
inactive: all other assays above

CN(CCO)S(=O)(=O)C(F)(F)C(F)(F)C(F)(F)C(F)(F)C(F)(F)C(F)(F)C(F)(F)C(F)(F)F
not listed: [11] | [13]
inactive: all other assays above
